We go through 13 compounds from PubChem BioAssay.

A word on the inhibition: it is the drop in the measured response relative to a control, in per cent.

Calls of active or inactive are those of the source.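 The calls were made as follows, unless noted: active = at least 20% inhibition of 6-phosphogluconate dehydrogenase activity; inactive = the rest.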

The target in assay [1] is 6-phosphogluconate dehydrogenase, decarboxylating (Homo sapiens) (UniProt P52209). The assay can be described thus: 6PGD enzyme inhibitors, primary screen, biochemical, human, recombinant enzyme, NADPH absorbance (AID 1159550). Particulars: recombinant 6PGD, NADPH absorbance 341 nm; at 10 µM; stronger effect = higher value.
Assay [2] in a line: differential killing of epithelial or mesenchymal cells, primary screen, imaging, PC-3E GFP, TEM4-18 mCherry, co-culture (AID 1345086;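 active = compounds killing one labelled cell type while sparing the other, by normalised counts and ratio limits, not self-fluorescent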;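 as to all read-outs here: cells exposed to compound for 72 h before imaging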;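 as to red/green cell ratio (normalised): normalised mesenchymal count divided by normalised epithelial count so high means epithelial killing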). Particulars: imaging cell counts, at 1 µM; for red/green cell ratio (normalised): actives lie on both sides.
Assay [3] has as its system Aerobactin synthetase IucA (Klebsiella pneumoniae hvKP1). The assay can be described thus: Biochemical IucA enzyme inhibition primary screen of the Spectrum library (AID 1346200; call rule not given here;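 also: 100% = wells without compound and 0% = wells lacking enzyme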). Conditions: malachite green pyrophosphate, A620, at 8 µM, stronger effect = lower value.
In assay [4] the target is Mitogen-activated protein kinase 7 (Homo sapiens) (UniProt Q13164). The assay can be described thus: ERK5 transactivation activators in reporter cells, primary screen, cell-based, HTS (AID 1508626;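 active = luciferase signal above three times the same-plate solvent-only control wells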;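 also: luciferase driven by Gal4-ERK5 fusion binding five Gal4 sites before minimal TATA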). Particulars: HeLa Gal4-ERK5 transactivation, 18 h, at 5 µM, stronger effect = higher value.
[5] abbreviates: measured here: epithelial PC-3E GFP cell survival.
Setting [6] is: measured here: mesenchymal TEM4-18 mCherry cell survival.

Chain of Mitogen-activated protein kinase 7 (Homo sapiens) (Q13164 whole entry, looked up, the tested form may be a part): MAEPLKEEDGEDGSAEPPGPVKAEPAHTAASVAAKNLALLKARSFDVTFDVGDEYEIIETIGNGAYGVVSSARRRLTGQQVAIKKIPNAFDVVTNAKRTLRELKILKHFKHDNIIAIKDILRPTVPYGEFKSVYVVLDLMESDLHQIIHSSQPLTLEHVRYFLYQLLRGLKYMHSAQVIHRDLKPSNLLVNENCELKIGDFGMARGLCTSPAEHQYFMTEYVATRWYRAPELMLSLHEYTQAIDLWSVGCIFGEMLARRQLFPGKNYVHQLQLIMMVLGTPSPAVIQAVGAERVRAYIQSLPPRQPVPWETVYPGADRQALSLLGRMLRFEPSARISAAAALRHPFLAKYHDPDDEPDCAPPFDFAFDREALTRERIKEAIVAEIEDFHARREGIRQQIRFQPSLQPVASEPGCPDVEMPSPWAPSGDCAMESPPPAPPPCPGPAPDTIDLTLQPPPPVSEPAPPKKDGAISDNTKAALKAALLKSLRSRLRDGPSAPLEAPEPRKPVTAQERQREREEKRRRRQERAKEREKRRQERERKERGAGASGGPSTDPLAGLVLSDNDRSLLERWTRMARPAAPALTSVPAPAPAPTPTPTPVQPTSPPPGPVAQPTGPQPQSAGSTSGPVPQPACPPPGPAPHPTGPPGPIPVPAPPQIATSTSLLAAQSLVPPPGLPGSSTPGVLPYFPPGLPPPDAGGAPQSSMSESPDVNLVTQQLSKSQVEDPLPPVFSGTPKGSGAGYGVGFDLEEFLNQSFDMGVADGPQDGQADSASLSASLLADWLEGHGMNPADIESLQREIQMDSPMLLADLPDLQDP
Chain of 6-phosphogluconate dehydrogenase, decarboxylating (Homo sapiens) (P52209 whole entry, looked up): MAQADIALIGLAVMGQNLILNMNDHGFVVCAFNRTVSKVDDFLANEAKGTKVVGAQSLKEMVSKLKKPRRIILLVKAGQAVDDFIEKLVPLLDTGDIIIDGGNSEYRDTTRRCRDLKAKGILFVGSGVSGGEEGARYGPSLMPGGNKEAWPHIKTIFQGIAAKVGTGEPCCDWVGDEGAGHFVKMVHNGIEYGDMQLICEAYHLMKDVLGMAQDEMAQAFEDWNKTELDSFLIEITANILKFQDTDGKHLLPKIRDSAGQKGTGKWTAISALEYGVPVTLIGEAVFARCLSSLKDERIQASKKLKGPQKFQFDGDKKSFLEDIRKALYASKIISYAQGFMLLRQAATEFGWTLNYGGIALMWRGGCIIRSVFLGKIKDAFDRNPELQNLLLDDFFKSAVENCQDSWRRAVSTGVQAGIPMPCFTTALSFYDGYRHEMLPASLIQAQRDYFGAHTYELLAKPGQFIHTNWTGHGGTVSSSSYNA

As for `CC1(C)C2CC(=O)[C@]3(C)C(CC[C@@]4(C)[C@H](c5ccoc5)OC(=O)C5OC543)[C@@]2(C)[C@@H](O)C[C@H]1O` (stereo partly drawn), the inhibition in assay [1] is -2.4% (inactive). Besides, the red/green cell ratio (normalised) in assay [2] is 1.04 (inactive). In addition, the normalised cell number was found to be 0.78 in assay [2] (setting [5]) and 0.8 in assay [2] (setting [6]). In addition, the activity remaining in assay [3] is 107% (inactive). Further, the luciferase signal in assay [4] was 80 AU (inactive).

Regarding `CC(=O)OC1CCC23C(=O)OC45CCC(C6=CC(=O)OC6)C4(C)CCC2C5CCC3(O)C1` (stereo not drawn), the inhibition in assay [1] is -5.39% (inactive). In addition, the red/green cell ratio (normalised) in assay [2] was 0.32 (inactive). The normalised cell number in assay [2] (setting [5]) is 0.2; in assay [2] (setting [6]) it was 0.07. Further, in assay [3], the activity remaining is 124% (inactive). Further, the luciferase signal in assay [4] is 16 AU (inactive).

On to `CC(C)(C#N)O[C@@H]1O[C@H](CO)[C@@H](O)[C@H](O)[C@H]1O`, for which the inhibition in assay [1] was 5.98% (inactive). Besides, the red/green cell ratio (normalised) in assay [2] was 0.8 (inactive). For the same compound, the normalised cell number came to 0.84 in assay [2] (setting [5]) and 0.67 in assay [2] (setting [6]). Moreover, in assay [3], the activity remaining is 94.3% (inactive). For the same compound, the luciferase signal in assay [4] was 92 AU (inactive).

Turning to `CC[C@@]1(O)C[C@H](O)c2c(cc3c(c2O)C(=O)c2c(O)ccc(O)c2C3=O)[C@H]1C(=O)OC`, the inhibition in assay [1] is 10.8% (inactive). Further, the red/green cell ratio (normalised) in assay [2] was 0.85 (inactive). Also, the normalised cell number in assay [2] (setting [5]) was determined as 0.96; in assay [2] (setting [6]), 0.82. Also, the activity remaining in assay [3] is 112% (inactive). In addition, the luciferase signal in assay [4] was 52 AU (inactive).

As to `O=[N+]([O-])c1ccc(O)c([N+](=O)[O-])c1`, the inhibition in assay [1] is -2.82% (inactive). Moreover, the red/green cell ratio (normalised) in assay [2] is 0.86 (inactive). Also, the normalised cell number is 1.08 in assay [2] (setting [5]) and 0.93 in assay [2] (setting [6]). In addition, in assay [3], the activity remaining was 110% (inactive). Also, the luciferase signal in assay [4] is 44 AU (inactive).

For the compound `CCOC(=O)C1C(C=C(C)C)C1(C)C` (stereo not drawn), the inhibition in assay [1] is -0.74% (inactive). Moreover, in assay [2], the red/green cell ratio (normalised) was 0.99 (inactive). Moreover, the normalised cell number is 1.19 in assay [2] (setting [5]) and 1.18 in assay [2] (setting [6]). The activity remaining in assay [3] is 107% (inactive). For the same compound, the luciferase signal in assay [4] was 60 AU (inactive).

As for `COc1cc2ccc(=O)oc2c2ccoc12`, the inhibition in assay [1] was 13.8% (inactive). Moreover, in assay [2], the red/green cell ratio (normalised) is 1.01 (inactive). Moreover, the normalised cell number in assay [2] (setting [5]) was determined as 0.96; in assay [2] (setting [6]) it was 0.97. The activity remaining in assay [3] is 119% (inactive). The luciferase signal in assay [4] was 64 AU (inactive).

Take `CC(=O)Oc1ccc(/C=C/c2cc(OC(C)=O)cc(OC(C)=O)c2)cc1`: in assay [1], the inhibition is -2.26% (inactive). The red/green cell ratio (normalised) in assay [2] was 1.01 (inactive). The normalised cell number in assay [2] (setting [5]) stood at 0.98; in assay [2] (setting [6]), 1. Also, the activity remaining in assay [3] was 103% (inactive). Further, the luciferase signal in assay [4] is 20 AU (inactive).

On to `N#Cc1c(Cl)c(Cl)c(Cl)c(C#N)c1Cl`, for which the inhibition in assay [1] was -66.6% (inactive). Moreover, in assay [2], the red/green cell ratio (normalised) was 0.93 (inactive). Further, the normalised cell number in assay [2] (setting [5]) and in assay [2] (setting [6]) was 0.04 each time. Further, the activity remaining in assay [3] was 108% (inactive). In addition, the luciferase signal in assay [4] is 604 AU (active).

On to `CC(C)c1ccc2c(c1O)CC[C@H]1C3=C(CC[C@]21C)C(=O)OC3`, for which the inhibition in assay [1] was -50.6% (inactive). Besides, the red/green cell ratio (normalised) in assay [2] is 0.95 (inactive). Moreover, the normalised cell number was determined as 1.07 in assay [2] (setting [5]) and 1.02 in assay [2] (setting [6]). Besides, the activity remaining in assay [3] is 90.4% (inactive). The luciferase signal in assay [4] was 64 AU (inactive).

As for `CC1=CCCC2C1(C)CCC(C)C2(C)CC/C(C)=C/C[n+]1cn(C)c2c(N)ncnc21` (stereo not drawn), the inhibition in assay [1] was 12% (inactive). Also, the red/green cell ratio (normalised) in assay [2] was 0.92 (inactive). Moreover, the figures for the normalised cell number in assay [2] (setting [5]) and in assay [2] (setting [6]) were 0.97 and 0.89, respectively. For the same compound, the activity remaining in assay [3] is 115% (inactive). The luciferase signal in assay [4] was 64 AU (inactive).

As for `COc1cc2c(cc1O)CCNC2C` (stereo not drawn), in assay [1], the inhibition is -21.7% (inactive). Besides, the red/green cell ratio (normalised) in assay [2] is 0.92 (inactive). The normalised cell number in assay [2] (setting [5]) amounted to 1; in assay [2] (setting [6]) it was 0.92. In assay [3], the activity remaining was 107% (inactive). For the same compound, in assay [4], the luciferase signal was 120 AU (inactive).

For the compound `CC1(C)C(=O)[C@@H]2O[C@@H]2[C@@]2(C)C1C[C@@H](O)[C@]1(C)C2CC[C@@]2(C)[C@H](c3ccoc3)OC(=O)C3OC321` (stereo partly drawn), the inhibition in assay [1] was 4.53% (inactive). Also, the red/green cell ratio (normalised) in assay [2] was 1.01 (inactive). Besides, the normalised cell number in assay [2] (setting [5]) and in assay [2] (setting [6]) was 1.01 each time. The activity remaining in assay [3] is 96.1% (inactive). Besides, the luciferase signal in assay [4] is 24 AU (inactive).
